# A selection: hits, their analogues and other compounds. The true share with any hit is near 18%.
# DT40 TDP1 no CPT: qHTS for Inhibitors of human tyrosyl-DNA phosphodiesterase 1 (TDP1): qHTS in cells in absence of CPT; DT40 Tdp1-/- hTDP1 cells, no CPT, ATP luminescence, 48 h; Potency, µM (doses to about 46.2 µM), for the others: at the highest dose activity change, negative = growth inhibition, usual class: inhibitors; actives 15% (n = 420,000); note: potency is the fitted concentration of half-maximal effect; % is set by controls: 0 for no effect and ±100 for the full control effect; nearly all actives have a fitted effect of over 55% in size
#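 Seeded 400 DT40-hTDP1 cells/well (vehicle DMSO, no 20 nM CPT); pinned compounds; ≥48 hr at 37 °C; CellTiter-Glo luminescence as viability measure.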
# HepG2 viability: kills HepG2 cells in TGF-b inhibitor counter-screen | actives 0.76% (n = 410,000) | Potency, µM (top dose mostly 46.1 µM), without a hit: top-dose activity change, negative = cytotoxicity, most hits filed as cytotoxic | AID 588856 | HepG2 CAGA-GFP viability, ATP luminescence, 18 h; note: potency is the fitted concentration of half-maximal effect
#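 HepG2 CAGA-GFP cells (1000/well, DMEM with 1% FBS) received compound, then TGF-beta at 500 pg/mL final, and were incubated 18 hours at 37 degrees C. Viability was read by CellTiter-Glo luminescence. Media-only wells were set as complete cell-killing and DMSO as no toxicity.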
# TDP1 block: blocks human tyrosyl-DNA phosphodiesterase 1; Potency, µM (doses to about 130 µM), inactives show top-dose activity change, negative = inhibition, usual class: inhibitors; Q9NUW8; recombinant TDP1, AlphaScreen DNA substrate cleavage; actives 0.28% (n = 350,000); note: potency is the fitted concentration of half-maximal effect; % is set by controls: 0 for no effect and ±100 for the full control effect; nearly all actives have a fitted effect of over 40% in size
# Target sequence (Q9NUW8 whole entry, looked up): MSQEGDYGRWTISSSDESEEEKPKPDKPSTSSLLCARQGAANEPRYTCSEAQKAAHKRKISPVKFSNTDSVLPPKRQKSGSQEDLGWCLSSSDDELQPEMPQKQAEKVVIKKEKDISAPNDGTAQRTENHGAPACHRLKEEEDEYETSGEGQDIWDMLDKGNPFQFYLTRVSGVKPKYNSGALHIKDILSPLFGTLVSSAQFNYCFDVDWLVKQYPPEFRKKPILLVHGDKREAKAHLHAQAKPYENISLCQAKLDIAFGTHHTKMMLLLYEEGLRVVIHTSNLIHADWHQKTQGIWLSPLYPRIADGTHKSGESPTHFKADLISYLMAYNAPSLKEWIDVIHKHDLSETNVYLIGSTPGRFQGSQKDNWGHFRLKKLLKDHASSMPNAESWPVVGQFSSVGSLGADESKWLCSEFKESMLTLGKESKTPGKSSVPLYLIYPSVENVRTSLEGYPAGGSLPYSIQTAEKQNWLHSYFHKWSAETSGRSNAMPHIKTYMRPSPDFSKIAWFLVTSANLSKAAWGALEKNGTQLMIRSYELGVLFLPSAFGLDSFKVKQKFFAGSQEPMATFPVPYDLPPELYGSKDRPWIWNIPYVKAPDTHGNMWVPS
#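 Enzyme-compound mixtures sat 15 min at room temperature, followed by a 5 min reaction with 15 nM final substrate and 10 min with AlphaScreen beads. Recombinant human Tdp1 was used at 1 nM final.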
# IL1B secr inh: blocks inflammasome-driven IL-1 beta release; actives 4.7% (n = 360,000); activity change, % at 57.5 µM; AID 743279; THP-1 LPS/ATP IL-1B secretion, AlphaLISA, 16 h; active compounds read low; in the data active = activity change below about -50%; inconclusive = mostly about -30% to -49%; note: % is set by controls: 0 for no effect and ±100 for the full control effect
#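 THP-1 cells pretreated 1 hr with compounds (up to 57.5 uM final), then stimulated with LPS (250 ng/mL final) plus ATP (1.25 mM final); secreted IL-1B measured by AlphaLISA after 16 hr, decreased signal indicating inhibition.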
# TGFb inhibitor: TGF-b pathway inhibition; AID 588855; HepG2 CAGA-GFP TGF-b/SMAD3 reporter, GFP fluorescence, 18 h; TGF-beta stimulated, 500 pg/mL final; Potency, µM (highest dose often 46.1 µM), for inactives: at the top dose activity, negative = inhibition, most hits filed as inhibitors; actives 1.2% (n = 410,000); note: potency is the fitted concentration of half-maximal effect; % is set by controls: 0 for no effect and ±100 for the full control effect; nearly all actives have a fitted effect of over 65% in size
#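 TGF-beta reporter screen: HEPG2 CAGA-GFP, 1% FBS, 500 pg/mL TGF-beta final, 18 h; per-cell GFP summed per well; curves fitted and categorized by class.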
# TDP1 cell CPT: growth inhibition of DT40 Tdp1-/-;hTDP1 cells with camptothecin (screen for TDP1 inhibitors). AID 686979. chicken DT40 Tdp1-/-;hTDP1 cells + 20 nM CPT, ATP luminescence, 48 h. actives 12% (n = 420,000). Potency, µM (doses to about 46.2 µM), for inactives: at the highest dose activity change, negative = growth inhibition, actives largely listed as inhibitors; note: potency is the fitted concentration of half-maximal effect; % is set by controls: 0 for no effect and ±100 for the full control effect; nearly all actives have a fitted effect of over 55% in size
#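 Cell growth measured by CellTiter-Glo luminescence after a minimum 48 h, 37 C compound exposure with 20 nM CPT in Tdp1-knockout DT40 cells stably expressing hTDP1, seeded 400/well; qHTS titration format.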
# The depositor's hits bear a star; ? = inconclusive; · = no result given; [ ] = dose if it differs, or a comment. Unless noted, calls come from the whole dose curve; as a rule, active = well fitted curve in the direction sought with a large enough effect; inconclusive = small, poorly fitted or top-dose-only effect, or another doubt; inactive = no such curve, though single readings can be large; an effect the other way counts as inactive or inconclusive.
SMILES,DT40 TDP1 no CPT,HepG2 viability,TDP1 block,IL1B secr inh,TGFb inhibitor,TDP1 cell CPT
C[C@H](CO)N1C[C@H](C)[C@@H](CN(C)Cc2ccc(C(=O)O)cc2)Oc2c(NS(=O)(=O)c3ccccc3)cccc2C1=O,-11%,-1%,1%,-2,-10%,2%
CCN(C(=O)Cn1nc(Cc2ccncc2)c2ccccc2c1=O)c1cccc(C(F)(F)F)c1,?,-42%,-1%,·,?,?
Cc1ccc(-n2ncc3c(NC4CCCCCC4)ncnc32)cc1Cl,?,-30%,5%,·,-30%,?
O=C(Cn1c(=O)nc(-c2ccccc2)c2ccccc21)NCc1ccc(F)cc1,-5%,7%,6%,·,17%,12%
Cc1ccccc1C(=O)Nc1ccnn1C1CCN(C(C)Cc2ccccc2F)CC1 (configuration not stated),-54%,-20%,2%,-7,-4%,23µM*
CCOc1ccccc1/C=N/NC(=O)c1c(C)nc2ccc(Br)cn12,-4%,-15%,·,31,0%,-1%
NC(=O)c1ccc(N=Cc2ccc([N+](=O)[O-])s2)cc1,3.3µM*,-92%,0%,-108*,-20%,5.2µM*
CCn1cnc2c(Nc3ccc(CCC(=O)N=C(N)N)cc3)nc(C#N)nc21,·,·,0%,·,·,·
Cc1ccccc1OCC(=O)Nc1cccc(C(=O)OCc2cc(=O)n3c(C)csc3n2)c1,?,-19%,-1%,·,?,?
COc1ccccc1CCNCc1ccc(OC)c(OCc2ccccc2)c1,13µM*,-65%,-3%,-99*,1%,-92%
O=C(Nc1nc(-c2ccccc2)cs1)C1CCCN(S(=O)(=O)c2cccc([N+](=O)[O-])c2)C1 (configuration not stated),?,-16%,6%,-25,-5%,21µM*
COc1ccc(/C=C/c2ccccn2)cc1,-103%,-53%,·,·,?,?
CCc1ccc(NC(=O)COC(=O)C2(c3ccc(Cl)cc3)CCCC2)cc1,21µM*,3%,-3%,9,?,21µM*
C#Cc1ccc([C@H]2C=C(C(=O)N3CCOCC3)O[C@@H](OCc3ccc(CO)cc3)C2)cc1,-22%,0%,5%,3,-4%,-28%
CC1CCCCN1S(=O)(=O)c1coc(C(N)=O)c1 (configuration not stated),0%,-6%,-4%,5,-13%,-1%
CC(C)=C1C2C=CC1C1C(=O)N(c3ccc4c(c3)OCO4)C(=O)C21 (configuration not stated),21µM*,-23%,5%,6,-12%,?
CCC(C)Sc1nnc(NC(=O)c2ccco2)s1 (configuration not stated),-18%,2%,·,-8,2%,-11%
CCc1ccc2c(c1)c1nnc(NN)nc1n2CC,18µM*,-22%,8%,-2,?,?
CCN(Cc1ccccc1)C(c1ccc(C)cc1)c1nnnn1C(C)(C)CC (configuration not stated),13µM*,-31%,-1%,-8,?,?
CC(=O)Nc1ccc(SCC(c2ccccc2)N2CCN(CC(C)C)CCC2=O)cc1 (configuration not stated),·,-3%,9%,·,-5%,·
CCOC(=O)c1cc2c(=O)n3ccccc3nc2n(Cc2ccco2)c1=NC(=O)c1cccc(OC)c1,?,-1%,-3%,-55*,-11%,?
CO/N=C(\C(=O)N[C@@H]1C(=O)N2C(C(=O)O)=C(CSc3nnnn3C)CS[C@H]12)c1csc(N)n1,-24%,·,·,·,·,-1%
C=C1CC(Cn2cc(Br)c(=O)[nH]c2=O)(c2ccc(-c3ccccc3)cc2)OC1=O (configuration not stated),0.026µM*,7.1µM*,·,-2,4.5µM*,0.033µM*
COc1ccc(C(=O)/C=C/c2ccc(OC(=O)c3cc(OC)c(OC)c(OC)c3)cc2)cc1,21µM*,-30%,7%,-83*,-28%,?
Cc1ccc(CNC(=O)c2nnn(CC(=O)Nc3cc(C)ccc3C)c2N)cc1,1%,-1%,3%,·,1%,0%
SMILES,DT40 TDP1 no CPT,HepG2 viability,TDP1 block,IL1B secr inh,TGFb inhibitor,TDP1 cell CPT
Cc1ccc(N=C2S/C(=C/c3cccc(OCC(=O)O)c3)C(=O)N2C)cc1C,0%,-20%,·,9,-5%,-2%
Cc1cc(N2CCN(C)CC2)nc2ccc(NC(=O)Nc3ccccc3Br)cc12,15µM*,-101%,6%,·,?,21µM*
O=C(Nc1c(C(=O)c2ccc(F)cc2)oc2ccccc12)c1cc(-c2ccccc2)on1,-26%,-15%,-7%,·,9%,-24%
NS(=O)(=O)c1ccc(NC(=O)COC(=O)c2cn(-c3ccccc3)nc2-c2ccc(F)cc2)cc1,?,-41%,2%,-2,-38%,?
CN(Cc1ccccc1N1CCCC1)C(=O)c1cc2cc(Cl)ccc2o1,-15%,-21%,6%[56.1 µM],17,-18%,12µM*
Cc1ccc(NC(=O)CN(c2ccc(Cl)cc2)S(=O)(=O)c2cc([N+](=O)[O-])ccc2Cl)cc1,23µM*,-27%,3%,-99*,?,?
COc1cc(-c2cc(C(=O)NCCc3ccc(S(N)(=O)=O)cc3)c3ccccc3n2)cc(OC)c1OC,3.3µM*,-11%,7%,-52*,10%,4.1µM*
COc1c(OC(C)=O)ccc(/C=C/c2ccc3ccccc3n2)c1[N+](=O)[O-],?,-53%,6%,-5,?,?
O=C(CSc1nnc(-c2ccncc2)o1)Oc1ccccc1,-9%,-1%,-3%,5,3%,-1%
O=C(NCCc1ccccc1)c1ccc(CSc2nc3ccncc3n2Cc2cccc(F)c2)cc1,12µM*,-6%,8%,·,?,13µM*
CCCn1cnc2c(Sc3c([N+](=O)[O-])ncn3C)nc(N)nc21,?,0%,·,-54*,0%,-26%
O=C(NCc1nc2ccccc2[nH]1)C1=C[C@@H](C2CCCCC2)C[C@@H](OCCCCO)O1,15µM*,-1%,·,-5,-6%,21µM*
CCOCCCNC(=O)c1ccc(-n2c(-c3ccccc3)cc3c2CCCC3)cc1,8.2µM*,-35%,6%,·,-33%,9.2µM*
O=C(NC1CCCCC1)C(c1ccccn1)N(C(=O)c1csnn1)c1ccccc1F (configuration not stated),-15%,6%,10%,23,15%,-16%
O=C(CCN1C(=O)C2C3C=CC(C4CC34)C2C1=O)Oc1ccc(Br)cc1 (configuration not stated),-14%,2%,3%,21,1%,33%
COc1ccc(-c2cc(C(=O)NCC3CCCO3)c3cc(C(C)C)ccc3n2)cc1 (configuration not stated),?,4%,2%,?,0%,16µM*
COc1ccc(C(=S)N2CCN(c3ccccc3C)CC2)cc1OC,?,-1%,·,?,-13%,?
